PubChem BioAssay (NCATS)
Inconclusive results are not listed. Values without a mark were called inactive. Active and inactive are the calls of the source. Calls come from the whole dose curve; as a rule, active = well fitted cell-killing curve with a large enough effect; inconclusive = small, poorly fitted or top-dose-only effect, or effect the other way; inactive = no such curve, though single readings can be large or run the other way.

Columns and labels:
[1] = Quantitative High-Throughput drug screen in 47 multiple myeloma cell lines against the NCATS MIPE library collection: OCIMY7_PLB cell viability assay (AID 1918987); details: OCI-MY7 myeloma viability, CellTiter-Glo ATP, 48 h; viability (% of DMSO): at 45.8 µM (top of the series); note: nearly all actives have a fitted effect of over 65% in size
In short: (§1)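 Inhibition of viability over 48 h was scored by ATP content (CellTiter-Glo) in 500-cell wells. Zero and full viability were defined by media-only and DMSO-only wells.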

[2] = Quantitative High-Throughput drug screen in 47 multiple myeloma cell lines against the NCATS MIPE library collection: OCIMY5_PLB cell viability assay (AID 1918988); note: nearly all actives have a fitted effect of over 65% in size
In short: as §1

[3] = Quantitative High-Throughput drug screen in 47 multiple myeloma cell lines against the NCATS MIPE library collection: SKMM1_PLB cell viability assay (AID 1919863); details: SKMM1 myeloma viability, CellTiter-Glo ATP, 48 h; viability: hits give low values; note: nearly all actives have a fitted effect of over 35% in size
In short: as §1

[4] = Quantitative High-Throughput drug screen in 47 multiple myeloma cell lines against the NCATS MIPE library collection: U266_ATCC cell viability assay (AID 1919864); note: nearly all actives have a fitted effect of over 35% in size
In short: as §1

[5] = Quantitative High-Throughput drug screen in 47 multiple myeloma cell lines against the NCATS MIPE library collection: XG6_PLB cell viability assay (AID 1919865); note: nearly all actives have a fitted effect of over 40% in size
In short: as §1

[6] = Quantitative High-Throughput drug screen in 47 multiple myeloma cell lines against the NCATS MIPE library collection: XG1_PLB cell viability assay (AID 1919866); note: nearly all actives have a fitted effect of over 35% in size
In short: as §1

[7] = Quantitative High-Throughput drug screen in 47 multiple myeloma cell lines against the NCATS MIPE library collection: VP6_DJ cell viability assay (AID 1919867); note: nearly all actives have a fitted effect of over 40% in size
In short: as §1

[8] = Quantitative High-Throughput drug screen in 47 multiple myeloma cell lines against the NCATS MIPE library collection: PE2_PLB cell viability assay (AID 1919869); note: nearly all actives have a fitted effect of over 35% in size
In short: as §1

[9] = Quantitative High-Throughput drug screen in 47 multiple myeloma cell lines against the NCATS MIPE library collection: OPM1_PLB cell viability assay (AID 1918989); note: nearly all actives have a fitted effect of over 40% in size
In short: as §1

[10] = Quantitative High-Throughput drug screen in 47 multiple myeloma cell lines against the NCATS MIPE library collection: UTMC2_PLB cell viability assay (AID 1919868); details: CellTiter-Glo ATP luminescence, 48 h; viability (% of DMSO control): at 45.8 µM (top of the series); note: nearly all actives have a fitted effect of over 55% in size
In short: as §1
Potency is the fitted concentration of half-maximal effect.

Row | SMILES | Potency [1] | Potency [2] | Potency [3] | Potency [4] | Potency [5] | Potency [6] | Potency [7] | Potency [8] | Potency [9] | Potency [10]
1 | CC(C)[C@H](CO)Nc1nc(Nc2cccc(Cl)c2)c2ncn(C(C)C)c2n1 | 6.62 µM (active) | 18.7 µM (active) | 20.9 µM (active) | 18.7 µM (active) | 5.26 µM (active) | 6.62 µM (active) | 13.2 µM (active) | 18.7 µM (active) |  | 
2 | O=C(NC1CC1)c1cccc(-c2ccc3c(NC(=O)C4CC4)n[nH]c3c2)c1 | 7.43 µM (active) | 0.332 µM (active) |  |  | 1.48 µM (active) | 1.05 µM (active) | 9.35 µM (active) |  | 14.8 µM (active) | 
3 | CNC(=O)Nc1ccc(-c2nc(N3CC4CCC(C3)O4)c3cnn(C4CCC5(CC4)OCCO5)c3n2)cc1 | 3.72 µM (active) | 0.833 µM (active) | 0.0166 µM (active) | 0.0148 µM (active) |  |  |  |  |  | 
4 | Nc1nc(N)c2nc(-c3cccc(O)c3)c(-c3cccc(O)c3)nc2n1 | 0.372 µM (active) | 18.7 µM (active) |  | 18.7 µM (active) | 3.32 µM (active) | 4.18 µM (active) | 3.32 µM (active) | 2.96 µM (active) | 9.35 µM (active) | 3.72 µM (active)
5 | C[C@]12CC[C@@H]3c4ccc(O)cc4CC[C@H]3[C@H]1CC[C@H]2O | 5.9 µM (active) | 9.35 µM (active) |  | 6.62 µM (active) | 5.9 µM (active) | 6.62 µM (active) | 8.33 µM (active) | 16.6 µM (active) | 16.6 µM (active) | 
6 | FC(F)c1nc2ccccc2n1-c1nc(N2CCOCC2)nc(N2CCOCC2)n1 | 0.372 µM (active) | 1.32 µM (active) |  |  | 0.59 µM (active) | 0.209 µM (active) | 0.132 µM (active) | 0.372 µM (active) | 0.469 µM (active) | 0.118 µM (active)
7 | CCc1cnn2c(NCc3ccc[n+]([O-])c3)cc(N3CCCC[C@@H]3CCO)nc12 | 0.0418 µM (active) | 0.0209 µM (active) |  | 0.0372 µM (active) |  | 0.0235 µM (active) | 0.0187 µM (active) | 0.0296 µM (active) | 0.0264 µM (active) | 0.0187 µM (active)
8 | O=c1c(O)c(-c2ccc(O)c(O)c2)oc2cc(O)ccc12 | 6.62 µM (active) | 20.9 µM (active) |  |  | 18.7 µM (active) | 13.2 µM (active) | 14.8 µM (active) | 14.8 µM (active) | 18.7 µM (active) | 13.2 µM (active)
9 | N[C@H]1CN(c2c(F)cc3c(=O)c(C(=O)O)cn(C4C[C@@H]4F)c3c2Cl)CC12CC2 (stereo not given in full) | inactive | 20.9 µM (active) |  |  | inactive | inactive | inactive | inactive | inactive | 
10 | O=C(Nc1nnc(-c2ccco2)o1)c1cc(-c2ccccc2)nc2ccccc12 | 16.6 µM (active) | 18.7 µM (active) |  |  | 4.18 µM (active) | 13.2 µM (active) | 14.8 µM (active) | 18.7 µM (active) | 20.9 µM (active) | 14.8 µM (active)
11 | Cc1onc(-c2ccccc2)c1C(=O)N[C@@H]1C(=O)N2[C@@H](C(=O)O)C(C)(C)S[C@@H]12 | inactive | inactive |  |  | inactive | inactive |  |  | inactive | 
12 | CC1=C(C(=O)Nc2cc3cn[nH]c3cc2F)C(c2ccc(Cl)cc2F)N=C(c2ccnc(Cl)c2)N1 (stereo not given) | 5.9 µM (active) | 16.6 µM (active) |  |  | 14.8 µM (active) |  | 18.7 µM (active) |  | 18.7 µM (active) | 3.72 µM (active)
13 | Cc1cnc(Nc2ccc(N3CCN(C)CC3)cc2)nc1Nc1cccc(S(=O)(=O)NC(C)(C)C)c1 | 0.935 µM (active) | 1.48 µM (active) |  | 11.8 µM (active) | 0.662 µM (active) | 0.469 µM (active) | 0.469 µM (active) | 1.32 µM (active) | 0.935 µM (active) | 2.35 µM (active)
14 | NC(=O)Nc1cc(-c2ccc(CN3CCOCC3)cc2)sc1C(N)=O | 0.0833 µM (active) | 0.0372 µM (active) | 18.7 µM (active) | 16.6 µM (active) | 0.743 µM (active) | 0.132 µM (active) | 0.833 µM (active) | 1.48 µM (active) |  | 
15 | CC(C)(O)CC[C@@H](O)[C@](C)(O)[C@H]1CC[C@@]2(O)C3=CC(=O)[C@@H]4C[C@@H](O)[C@@H](O)C[C@]4(C)[C@@H]3CC[C@]12C | inactive | inactive |  |  |  | inactive |  | inactive | inactive | 
16 | Cc1ccc(O)c(C(CCN(C(C)C)C(C)C)c2ccccc2)c1 (stereo not given) | inactive | inactive |  | inactive | inactive | inactive | inactive | inactive | inactive | 
17 | CC(C)c1cnn2c(NCc3ccccc3)cc(NCCCCCCN)nc12 | 11.8 µM (active) | 6.62 µM (active) |  |  | 0.332 µM (active) | 0.935 µM (active) | 11.8 µM (active) | 26.4 µM (active) | 18.7 µM (active) | 

Row | SMILES | Potency [1] | Potency [2] | Potency [3] | Potency [4] | Potency [5] | Potency [6] | Potency [7] | Potency [8] | Potency [9] | Potency [10]
18 | CC(C=CC=C(C)C=CC1=C(C)CCCC1(C)C)=CC=CC=C(C)C=CC=C(C)C=CC1=C(C)CCCC1(C)C | 2.09 µM (active) | 9.35 µM (active) |  |  | 5.26 µM (active) | 16.6 µM (active) | 23.5 µM (active) |  | inactive | 
19 | CC[C@@]1([C@@H]2O[C@@H]([C@H]3O[C@@](O)(CO)[C@H](C)C[C@H]3C)C[C@H]2C)CC[C@H]([C@]2(C)CC[C@]3(C[C@H](O)[C@@H](C)[C@@H]([C@@H](C)[C@@H](OC)[C@H](C)C(=O)O)O3)O2)O1 | 0.229 µM (active) | 0.102 µM (active) |  |  | 0.257 µM (active) | 0.363 µM (active) | 0.512 µM (active) | 0.323 µM (active) | 0.162 µM (active) | 0.182 µM (active)
20 | Cc1coc2c1C(=O)C(=O)c1c-2ccc2c(C)cccc12 | 5.9 µM (active) | 14.8 µM (active) |  |  |  |  | 11.8 µM (active) |  | 2.96 µM (active) | 
21 | CC(C=CC(=O)NO)=C[C@@H](C)C(=O)c1ccc(N(C)C)cc1 | 0.148 µM (active) | 0.166 µM (active) | 0.166 µM (active) | 0.209 µM (active) | 0.469 µM (active) | 0.332 µM (active) | 0.372 µM (active) | 0.59 µM (active) |  | 0.235 µM (active)
22 | CN1C(C(=O)Nc2ccccn2)=C(O)c2sc(Cl)cc2S1(=O)=O | 1.32 µM (active) | 2.96 µM (active) |  | 4.18 µM (active) | 2.09 µM (active) | 1.66 µM (active) | 3.32 µM (active) | 3.72 µM (active) | 4.18 µM (active) | 4.69 µM (active)
23 | COC(=O)C1C2CC3c4[nH]c5cc(OC)ccc5c4CCN3CC2CC(OC(=O)c2cc(OC)c(OC)c(OC)c2)C1OC (stereo not given) | 16.6 µM (active) | 16.6 µM (active) |  |  |  |  |  | 14.8 µM (active) | 23.5 µM (active) | 
24 | COc1cc(C(=O)NC2CCN(C)CC2)ccc1Nc1ncc2c(n1)N(C1CCCC1)CCC(=O)N2C(C)C | 14.8 µM (active) | 18.7 µM (active) |  | 18.7 µM (active) | 4.69 µM (active) | 20.9 µM (active) | 14.8 µM (active) | 20.9 µM (active) | 20.9 µM (active) | 
25 | COC(=O)C=CC(=O)OC | 1.32 µM (active) | 11.8 µM (active) |  |  | 1.32 µM (active) | 1.32 µM (active) | 2.64 µM (active) | 5.26 µM (active) | 20.9 µM (active) | 2.35 µM (active)
26 | CCCCCN=C(N)NN=Cc1c[nH]c2ccc(OC)cc12 | 2.96 µM (active) | 3.72 µM (active) |  |  |  | 2.35 µM (active) |  | 4.18 µM (active) | 11.8 µM (active) | 
27 | CN[C@@H]1C[C@H]2O[C@@](C)([C@H]1OC)n1c3ccccc3c3c4c(c5c6ccccc6n2c5c31)C(=O)N[C@H]4O | 0.0235 µM (active) | 0.264 µM (active) | 5.9 µM (active) | 1.05 µM (active) | 0.0833 µM (active) | 0.148 µM (active) | 0.0469 µM (active) | 0.118 µM (active) |  | 0.148 µM (active)
28 | O=c1[nH]c(=O)n([C@H]2C[C@@H](O)[C@@H](CO)O2)cc1F | 0.59 µM (active) | 26.4 µM (active) |  | 23.5 µM (active) |  | 9.35 µM (active) | 18.7 µM (active) | 14.8 µM (active) | 0.0296 µM (active) | 10.5 µM (active)
29 | c1ccc(CNc2nc(NCc3ccccc3)c3ccccc3n2)cc1 | 4.69 µM (active) | 20.9 µM (active) | 29.6 µM (active) |  | 8.33 µM (active) | 7.43 µM (active) | 8.33 µM (active) | 11.8 µM (active) |  | 10.5 µM (active)
30 | C=CC(=O)Nc1cc(NC(=O)c2ccc(C)c(NC(=O)c3ccno3)c2)cc(C(F)(F)F)c1 | 16.6 µM (active) | 18.7 µM (active) | 18.7 µM (active) | 20.9 µM (active) | 16.6 µM (active) | 14.8 µM (active) | 16.6 µM (active) | 16.6 µM (active) |  | 20.9 µM (active)
31 | NC(=NCCCCCCN=C(N)N=C(N)Nc1ccc(Cl)cc1)N=C(N)Nc1ccc(Cl)cc1 | 2.96 µM (active) | 8.33 µM (active) | 11.8 µM (active) |  | 2.35 µM (active) | 2.64 µM (active) | 2.35 µM (active) | 6.62 µM (active) |  | 5.26 µM (active)
32 | Cn1cc(C=CC(=O)c2cccc(F)c2)cc1C=CC(=O)NO | 11.8 µM (active) | 14.8 µM (active) |  | 14.8 µM (active) | 2.35 µM (active) | 5.9 µM (active) |  | 20.9 µM (active) | 23.5 µM (active) | 
33 | CN[C@H]1[C@@H](O)[C@@H]2O[C@@H]3O[C@H](C)CC(=O)[C@]3(O)O[C@@H]2[C@@H](NC)[C@H]1O | 8.33 µM (active) | 1.18 µM (active) |  |  | 0.296 µM (active) | 0.0935 µM (active) | 1.87 µM (active) | 3.32 µM (active) | 8.33 µM (active) | 6.62 µM (active)
